Among the test systems are NCI-H23 lung; NCI-H226 lung; NCI-H322M lung; HOP-62 NSCLC; NCI-H460 lung; NCI-H522 lung; A549/ATCC NSCLC; 786-0 renal; COLO 205 colon; DU-145 prostate; K-562 leukemia; MALME-3M melanoma; MDA-MB-231 breast; SF-268 CNS; SF-295 CNS; SF-539 CNS; UACC-257 melanoma; M14 melanoma; RXF 393 renal; HOP-92 NSCLC.
Common to all, as to experiment: NCI-60 one-dose screen, 48 h (100 = growth as untreated, 0 = no growth, -100 = all killed)
What all share (conditions): 10 µM unless noted

Compounds without any hit were thinned out: in the full panel of roughly 83,000, 20% have a hit.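 Cells were grown in 96-well plates and exposed to the test compound at a single concentration for 48 hours; results are reported as percent growth, with values below 10 considered active.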 A number with no mark means an inactive call. The source made the active and inactive calls.

On to `CC(=O)c1c[nH]c2ccc(-c3ccnc(Nc4ccc(NC(=O)c5cccc(F)c5)c(CN5CCOCC5)c4)n3)cc12`, for which the growth is -13.2% (active) in the experiment with NCI-H23 lung; -0.697% (active) in the experiment on NCI-H226 lung; -1.47% (active) in the experiment with NCI-H322M lung; 1.97% (active) in the experiment with HOP-62 NSCLC; -6.06% (active) in the experiment with NCI-H460 lung; 0.424% (active) in the experiment with NCI-H522 lung. For the same molecule, the growth with A549/ATCC NSCLC was 8.56% (active); in the experiment with 786-0 renal, 5.7% (active); with COLO 205 colon, -17.8% (active); in the experiment on DU-145 prostate it was 2.59% (active); in the experiment on K-562 leukemia, 4.68% (active); with MALME-3M melanoma, -21.7% (active). The growth was -37.5% (active) in the experiment on MDA-MB-231 breast; -16.8% (active) in the experiment on SF-268 CNS; -17.2% (active) with SF-295 CNS; -56% (active) in the experiment with SF-539 CNS; 4.48% (active) in the experiment with UACC-257 melanoma; -19.4% (active) in the experiment with M14 melanoma.

As to `CC(=O)OCCCCCNc1ccccc1`, the growth was 101% in the experiment with NCI-H23 lung; 104% with NCI-H226 lung; 106% in the experiment with NCI-H322M lung; 102% with HOP-62 NSCLC; 118% in the experiment on NCI-H460 lung; 95.1% in the experiment with NCI-H522 lung. Moreover, the growth was 101% in the experiment on A549/ATCC NSCLC; 101% in the experiment on 786-0 renal; 107% in the experiment with COLO 205 colon; 106% in the experiment with DU-145 prostate; 103% in the experiment with MALME-3M melanoma; 98% in the experiment with MDA-MB-231 breast. In addition, the growth in the experiment with RXF 393 renal was 123%; with SF-268 CNS, 99.4%; in the experiment on SF-295 CNS, 110%; with SF-539 CNS, 94.2%; with UACC-257 melanoma, 110%; in the experiment on M14 melanoma, 113%.

As for `FC(F)(F)c1cccc(Oc2ccc(Nc3ncnc4ccc(OCCCN5CCOCC5)cc34)cc2Cl)c1`, the growth was 76.1% in the experiment with NCI-H23 lung; 84.7% in the experiment with NCI-H226 lung; 37.5% in the experiment with NCI-H322M lung; 62.3% in the experiment with HOP-62 NSCLC; 14.2% with NCI-H460 lung; 35.1% in the experiment on NCI-H522 lung. The growth in the experiment with A549/ATCC NSCLC was 49.4%; in the experiment with 786-0 renal, 44.6%; in the experiment with COLO 205 colon, 47%; in the experiment on DU-145 prostate, 43%; with K-562 leukemia it was 1.77% (active); with MALME-3M melanoma, -4.17% (active). Moreover, the growth was 22.4% with MDA-MB-231 breast; 55.6% with SF-268 CNS; 25.7% in the experiment with SF-295 CNS; 60.8% in the experiment on SF-539 CNS; 40.1% with UACC-257 melanoma; -36% (active) in the experiment with M14 melanoma.

Consider `CC(=O)N1c2ccccc2NC2=C(C(=O)N(Cc3ccccc3)C2(C)C)C1c1ccco1` (stereo unspecified), for which the growth is 20.9% in the experiment on NCI-H23 lung; 65.7% with NCI-H226 lung; 44.6% with NCI-H322M lung; 33.1% with HOP-62 NSCLC; 21.1% in the experiment on HOP-92 NSCLC; 21.8% in the experiment on NCI-H522 lung. Besides, the growth in the experiment on A549/ATCC NSCLC was 22%; in the experiment with 786-0 renal, 21.4%; with COLO 205 colon it was 16.8%; in the experiment on DU-145 prostate, 7.82% (active); with K-562 leukemia it was 12.6%; in the experiment with MALME-3M melanoma, 69.9%. For the same molecule, the growth was 9.25% (active) in the experiment on MDA-MB-231 breast; -11.7% (active) with RXF 393 renal; 42.7% with SF-268 CNS; -0.752% (active) in the experiment on SF-295 CNS; -17.9% (active) in the experiment with SF-539 CNS; 77.6% in the experiment on UACC-257 melanoma. The growth in the experiment on M14 melanoma is -13.6% (active).

As to `CCCCCCCCCCCC(=O)C(CCCCCCCCCC)C(=O)Nc1ccccc1` (stereo unspecified), the growth in the experiment on NCI-H23 lung was 95.8%; in the experiment with NCI-H226 lung, 97.1%; in the experiment on NCI-H322M lung, 90.6%; with HOP-62 NSCLC it was 96.8%; in the experiment on NCI-H460 lung, 111%; in the experiment on NCI-H522 lung, 89.4%. For the same molecule, the growth with A549/ATCC NSCLC is 91.2%; with 786-0 renal, 107%; in the experiment on COLO 205 colon, 108%; with DU-145 prostate, 104%; in the experiment with K-562 leukemia, 104%; with MALME-3M melanoma it was 105%. Moreover, the growth in the experiment on MDA-MB-231 breast is 91.2%; in the experiment with RXF 393 renal it was 116%; in the experiment on SF-268 CNS, 104%; in the experiment on SF-295 CNS it was 102%; in the experiment with SF-539 CNS it was 98.2%; in the experiment with UACC-257 melanoma it was 92.9%. In the experiment on M14 melanoma, the growth was 103%.

Take `Cn1c(COC(=O)NCCn2ccnc2)nc2c(N3CCOCC3)nc(-c3ccccc3)nc21`: the growth with NCI-H23 lung was -74.8% (active); in the experiment on NCI-H226 lung, -53.8% (active); in the experiment on NCI-H322M lung it was 33.4%; in the experiment on HOP-62 NSCLC, -40.4% (active); in the experiment on NCI-H460 lung, -72.1% (active); in the experiment with NCI-H522 lung it was -54.7% (active). Moreover, the growth in the experiment on A549/ATCC NSCLC is -36.2% (active); with 786-0 renal it was -89.7% (active); with COLO 205 colon, -57.3% (active); in the experiment on DU-145 prostate, -89.9% (active); in the experiment on K-562 leukemia, 4.31% (active); in the experiment on MALME-3M melanoma, -93.9% (active). The growth in the experiment on MDA-MB-231 breast was -90.6% (active); in the experiment on SF-268 CNS, -61.6% (active); in the experiment on SF-295 CNS, 18%; in the experiment on SF-539 CNS, -99.6% (active); with UACC-257 melanoma, -56.7% (active); in the experiment with M14 melanoma it was -72.5% (active).

As for `Clc1nc(Nc2ccccc2)nc(Nc2ccccc2)n1`, the growth in the experiment with NCI-H23 lung is 103%; with NCI-H226 lung, 91.2%; in the experiment with NCI-H322M lung, 96.3%; with HOP-62 NSCLC, 81.5%; with NCI-H460 lung it was 109%; in the experiment on NCI-H522 lung, 83.8%. Further, the growth is 104% in the experiment on A549/ATCC NSCLC; 84.4% with 786-0 renal; 108% in the experiment on COLO 205 colon; 101% in the experiment with DU-145 prostate; 111% with MALME-3M melanoma; 88.8% in the experiment with MDA-MB-231 breast. For the same molecule, the growth in the experiment on RXF 393 renal was 117%; in the experiment with SF-268 CNS, 103%; with SF-295 CNS, 100%; with SF-539 CNS, 100%; in the experiment on UACC-257 melanoma it was 130%; in the experiment with M14 melanoma, 118%.

On to `c1ccc(Cn2nc3c(c2-c2ccccc2)-c2oncc2CC3)cc1`, for which the growth was 87.5% with NCI-H23 lung; 103% in the experiment on NCI-H226 lung; 113% in the experiment on NCI-H322M lung; 105% with HOP-62 NSCLC; 102% with NCI-H460 lung; 76% with NCI-H522 lung. Further, the growth in the experiment on A549/ATCC NSCLC was 90.5%; in the experiment on 786-0 renal, 105%; with COLO 205 colon, 113%; in the experiment with DU-145 prostate, 112%; in the experiment on K-562 leukemia, 73.2%; with MALME-3M melanoma, 89%. Moreover, the growth in the experiment on MDA-MB-231 breast is 96.8%; in the experiment on SF-268 CNS, 107%; with SF-295 CNS, 76.7%; in the experiment with SF-539 CNS, 110%; in the experiment on UACC-257 melanoma it was 92.1%; in the experiment with M14 melanoma, 98.2%.

The values above are taken from PubChem BioAssay (NCI).
